SARS PLP yeast: qHTS of Yeast-based Assay for SARS-CoV PLP; S. cerevisiae expressing SARS-CoV PLpro, growth rescue; Potency, µM (highest dose often 32.9 µM), actives largely listed as activators; actives 0.19% (n = 330,000); AID 485353, 2010; calls by dose curve; also: nearly all actives have a fitted effect of over 55% in size
Pf growth 48h: Primary qHTS for delayed death inhibitors of the malarial parasite plastid, 48 hour incubation. AID 504832, 2011. actives 5.9% (n = 310,000). Potency, µM (series often up to 28.7 µM), actives largely listed as inhibitors. P. falciparum luciferase growth in erythrocytes, 48 h
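Luminescence readout; reporter = integrated firefly luciferase in P. falciparum. RBC culture at 2% hematocrit, 0.1% parasitemia final, 37 C/5% CO2; decreased signal taken as growth inhibition.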
Pf growth 96h: Primary qHTS for delayed death inhibitors of the malarial parasite plastid, 96 hour incubation. P. falciparum luciferase reporter growth, 96 h. Potency, µM (highest dose often 28.7 µM), usual class: inhibitors. actives 6.9% (n = 320,000)
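Erythrocytes infected with luciferase-expressing P. falciparum were dispensed at 2% hematocrit and 0.05% parasitemia (final), then incubated with compounds 96 hours at 37 C in 5% CO2. Luminescence after detection reagent addition reported growth.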
AMA1-RON2 inh: qHTS for Inhibitors of AMA1-RON; Towards Development of Antimalarial Drug Lead: Primary Screen; AlphaScreen AMA1-biotinylated RON2 peptide binding; Plasmodium falciparum AMA1 (3D7) - RON2 peptide interaction; Potency, µM (top dose mostly 58.2 µM), most hits filed as inhibitors; AID 720542, 2013; actives 0.2% (n = 360,000); also: nearly all actives have a fitted effect of over 45% in size
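AMA1 (3D7) with his tag at 25 nM final met compounds first, then biotinylated RON2 peptide at 25 nM; detection used donor plus acceptor beads, 10 µg/mL apiece, read by AlphaScreen after 30 min at room temperature.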
HCV inhibitor: qHTS Assay for Inhibitors of Hepatitis C Virus (HCV); Huh7.5.1 HCVcc-Cre infection, luciferase reporter, 44 h; Potency, µM (top dose mostly 41.8 µM), most hits filed as inhibitors; actives 3.4% (n = 340,000); AID 651820, 2012
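Reporter virus HCVcc-Cre (~0.5 moi) infects cells exposed to compound; seeding density 1,000 cells/well with 4 h settling beforehand. Luminescence, 15 sec read, taken 44 h post-infection following a 15 min RT substrate incubation.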
NS1 inh: qHTS Assay for Inhibitors of Influenza NS1 Protein Function. actives 0.4% (n = 270,000). Potency, µM (doses to about 46.1 µM); calls by dose curve; also: actives are rising curves; nearly all actives have a fitted effect of over 50% in size
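A cell-based growth assay was used: compounds that relieve NS1-induced slow growth of budding yeast raise OD600. Assay medium was yeast nitrogen base with ammonium sulphate and -URA supplement, pH 6.0, with 2% galactose.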
Of the large screens only hits and unclear results are named; the others gave an inactive call. Compounds with a hit are over-represented: about 12% of the library has one in this group of screens. Unless noted, calls follow the shape of the dose curve; as a rule, active = well fitted curve in the direction sought with a large enough effect; inconclusive = small, poorly fitted or top-dose-only effect, or another doubt; inactive = no such curve, though single readings can be large; an effect the other way counts as inactive or inconclusive.

O=C(CCN1C(=O)/C(=C\C=C\c2ccccc2)SC1=S)Nc1ccccc1C(=O)O	Pf growth 96h 9.3µM
CCN(CC)C(=O)C1CCCN(C(=O)c2cc(COc3cccc(OC)c3)on2)C1 (configuration not stated)	Pf growth 96h 9.28µM
Cc1ccc(C)c(NC(=O)CN(C)C(=O)c2nn(C)c(=O)c3ccccc23)c1	none
c1ccc(-n2cnc3cc(NCc4ccco4)ccc32)cc1	HCV inhibitor inconclusive
O=c1/c(=C/c2ccc(O)c([N+](=O)[O-])c2)sc2nc3ccccc3n12	Pf growth 96h inconclusive (no result: NS1 inh)
Cc1[nH]nc(-c2ccc(O)cc2O)c1Oc1ccccc1	HCV inhibitor inconclusive
COCCNC(=O)CSc1nc(-c2ccccc2)c(-c2ccccc2)o1	Pf growth 48h 8.28µM, HCV inhibitor inconclusive (no result: Pf growth 96h)
COC(=O)C1=C(c2ccc(-c3ccccc3)c(F)c2)C[C@@H]2CC[C@H]1N2C(=O)NC1Cc2ccccc2C1	Pf growth 48h 9.28µM, Pf growth 96h inconclusive, HCV inhibitor inconclusive (no result: NS1 inh)
CCOC(=O)Nc1ccc2c(COC(=O)C(NS(=O)(=O)c3ccc(Cl)cc3)C(C)O)cc(=O)oc2c1 (configuration not stated)	HCV inhibitor inconclusive (no result: Pf growth 48h, Pf growth 96h, NS1 inh)
COc1ccc(-c2n(-c3ccccn3)c3ccccc3[n+]2-c2ccccn2)cc1	Pf growth 48h 10µM, Pf growth 96h 4.1µM
COc1cccc(CN(C)C(=O)C2CC(=O)N(c3ccc4c(c3)OCCO4)C2)c1 (configuration not stated)	Pf growth 48h inconclusive (no result: NS1 inh)
COCCNC(=O)CC(c1ccccc1)c1ccccc1	Pf growth 96h 9.28µM (no result: Pf growth 48h)
CCc1ccc(C(=O)CSc2nc(N)cc(=O)[nH]2)cc1	Pf growth 96h 10.4µM, NS1 inh inconclusive
N#Cc1nc(-c2ccc(OCc3ccccc3)cc2)oc1NCc1cccnc1	Pf growth 48h inconclusive, Pf growth 96h inconclusive, AMA1-RON2 inh inconclusive, HCV inhibitor inconclusive
COc1ccc(NC(=O)C(c2ccccc2)c2ccccc2)cn1	none
COn1c(SCc2ccccc2)nc2ccccc2c1=O	Pf growth 48h inconclusive, Pf growth 96h inconclusive
Cc1cc(O)c2c(c1)OC(C)(C)C1=C2CC(C)CC1 (configuration not stated)	Pf growth 48h 6.57µM, HCV inhibitor 12.6µM
NC(N)=NC(N)=Nc1ccc(C(=O)O)cc1	none (no result: SARS PLP yeast, Pf growth 48h, Pf growth 96h, AMA1-RON2 inh, HCV inhibitor)
COCCn1c(SCC(=O)N2CC(=O)Nc3ccccc32)nc2ccccc2c1=O	Pf growth 48h inconclusive, Pf growth 96h inconclusive
COc1ccc(N(C(=O)CNC(=O)c2cccs2)C(C(=O)NC2CCCC2)c2ccncc2)cc1 (configuration not stated)	Pf growth 96h 13.1µM
O=C(CN1CCN(Cc2ccccc2)CC1)N1CCCc2c1c(=O)oc1ccc(O)cc21	Pf growth 48h 2.94µM, HCV inhibitor inconclusive
CCOC(=O)c1ccc(NC(=O)COC(=O)c2cccc(Oc3ccccc3)c2)cc1	none
CC(C)Cc1ccc(C(C)NC(=O)c2ccc(=O)[nH]c2)cc1 (configuration not stated)	none (no result: NS1 inh)
COc1ccc(CN(C)C(=O)/C=C/c2ccc(S(=O)(=O)N3CCOCC3)cc2)cc1F	Pf growth 48h 12µM, Pf growth 96h inconclusive, HCV inhibitor inconclusive (no result: NS1 inh)
N#Cc1nc(-c2ccc(OCc3ccccc3Cl)cc2)oc1NCCCn1ccnc1	Pf growth 48h 1.7µM (no result: AMA1-RON2 inh)
CCCS(=O)(=O)c1c(S(=O)(=O)CCC)c2cnccn2c1C(=O)c1ccc(CC)cc1	Pf growth 48h 3.29µM (no result: Pf growth 96h)
O=C(NC(NC(=S)Nc1ccc(Cl)cc1Cl)C(Cl)(Cl)Cl)c1cccc([N+](=O)[O-])c1 (configuration not stated)	Pf growth 48h 1.65µM, Pf growth 96h inconclusive, HCV inhibitor inconclusive
COc1ccc(OC)c(N2C(=O)CCCC2=O)c1	none
COc1ccc(O[C@H]2C=C[C@@H](c3ccccc3)O[C@@H]2COC(=O)CC/C(C)=N/O[C@@H](C)c2cn([C@H](CO)Cc3ccccc3)nn2)cc1	Pf growth 48h inconclusive, Pf growth 96h inconclusive (no result: AMA1-RON2 inh)
COc1ccc(C(=O)CN2Cc3ccccc3C2=N)cc1	none
N#CC(C#N)=C(Nc1ccc(F)cc1)SCc1cccc(Br)c1	Pf growth 48h inconclusive, Pf growth 96h inconclusive, HCV inhibitor 5µM
COc1cccc(/C=C2\SC(=S)N(CCCC(=O)Nc3ccc(C(=O)O)cc3)C2=O)c1	SARS PLP yeast inconclusive, Pf growth 48h inconclusive, Pf growth 96h 8.3µM
COc1ccc(-c2nn(-c3ccccc3)cc2C(=O)NCCCn2ccnc2)cc1	Pf growth 96h inconclusive (no result: Pf growth 48h)
CCOc1ncccc1C(=O)OCC(=O)c1cc(OC)c(OC)c(OC)c1	none
CC(NC(=O)COC(=O)CN1C(=O)c2ccccc2C1=O)c1ccccc1 (configuration not stated)	none (no result: Pf growth 48h, Pf growth 96h, NS1 inh)
COCCn1c(Cc2ccccc2)nnc1SCC(=O)N1CCCC1=O	Pf growth 96h inconclusive (no result: NS1 inh)
CSc1nnc(-c2ccccc2Cl)n1N	Pf growth 96h 10µM
O=C(NCCc1ccccc1)C1CCCN(S(=O)(=O)c2cccc3nonc23)C1 (configuration not stated)	none (no result: Pf growth 48h, Pf growth 96h)
O=[N+]([O-])c1ccccc1OCCCOc1cccc2cccnc12	none
COC(=O)c1sccc1NC(=O)Nc1ccc(C)cc1	none
CC1CN(C(=O)CCc2cc(C(C)(C)C)c(O)c(C(C)(C)C)c2)CC(C)O1 (configuration not stated)	Pf growth 48h inconclusive, Pf growth 96h 7.4µM, HCV inhibitor inconclusive
Cn1c(=O)n(C)c2cc(N3CCOCC3)c(NC(=O)c3cccc(Cl)c3)cc21	Pf growth 96h 1.65µM, HCV inhibitor inconclusive
CN(C(=O)Nc1ccc(C(C)(C)C)cc1)C1CCCCC1	none
O=C1NC[C@H](CCCCN2C[C@H](Cc3ccc(O)cc3)N(Cc3ccccc3)C(=O)C2=O)N(CC2CCCCC2)C1=O	none (no result: SARS PLP yeast, Pf growth 48h, Pf growth 96h, HCV inhibitor, NS1 inh)
CCCN(CC(=O)Nc1ccccc1C)C(=O)CCl	Pf growth 48h inconclusive, Pf growth 96h 1.7µM, HCV inhibitor 7.1µM (no result: NS1 inh)
CCN(CCCNc1cc2c(c(N)c1S(=O)(=O)O)C(=O)c1ccccc1C2=O)c1ccccc1	AMA1-RON2 inh 14µM (no result: SARS PLP yeast, Pf growth 48h, Pf growth 96h, HCV inhibitor, NS1 inh)
C/C(N=Nc1nc2ccccc2s1)=N\Nc1ccccc1O	Pf growth 48h 2.62µM, HCV inhibitor inconclusive
COc1ccc(OC)c(-c2nnc3n2N=C(c2ccc(OC)c(OC4CCCC4)c2)CS3)c1	none (no result: Pf growth 48h, Pf growth 96h, AMA1-RON2 inh, HCV inhibitor, NS1 inh)
Cc1ccc(N(C(=O)CNC(=O)c2ccco2)C(C(=O)NC2CCCCC2)c2ccncc2)c(C)c1 (configuration not stated)	Pf growth 48h 11.7µM
COC(=O)c1c(NC(=O)c2nc3nc(C)cc(C(F)F)n3n2)sc2c1CCC2	Pf growth 48h inconclusive, Pf growth 96h 5.22µM, HCV inhibitor 10µM
COc1cc(/C=c2\sc3n(c2=O)C(c2ccccc2)C(c2ccccc2)=NN=3)ccc1O (configuration not stated)	Pf growth 48h 4.65µM, Pf growth 96h 4.15µM
S=C1NCN(Cc2cccnc2)CN1c1cccc2ccccc12	none

Bioassay records deposited in PubChem BioAssay by National Center for Advancing Translational Sciences (NCATS).
